From PubChem BioAssay (EPA / NIEHS) come the findings set out here.

Records with an inconclusive call do not appear. Activity calls are given as the source filed them. How the source made its calls, unless noted: active means hit-call score of the fitted dose curve at least 0.9, where 1 is the maximum; inactive means score below 0.9.

A short description of assay [1]: BSK_3C_VCAM1: BioMAP Diversity Plus: 3C Assay for Vascular cell adhesion molecule 1 (VCAM1) Biomarker Activity (AID 2282999). The conditions noted are these: BioMAP 3C HUVEC, VCAM1 ELISA, cytokine-stimulated; actives raise or lower the signal. In short, it runs like this: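 Activity fitted in both directions relative to DMSO, with ELISA measurement of the surface marker on primary HUVEC (3C) at 24 h post-treatment; parallel SRB staining (0.1% SRB, TCA-fixed, 560 nm) flagged overt cytotoxicity.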

Assay [2] in a line: BSK_4H_Eotaxin3: BioMAP Diversity Plus: 4H Assay for Eotaxin 3 Biomarker Activity (AID 2283000).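 On outcome: CCL26 protein level quantified by ELISA in parallel with SRB cytotoxicity check.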 The following applies: primary human endothelial cells (HUVEC); actives raise or lower the signal. Summed up:
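Endothelial primary cells (human umbilical vein) exposed to compound for 24 h. ELISA detection of Eotaxin-3.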

For assay [3], the target named is human Peroxisome Proliferator-activated Receptor alpha (PPARa), PPARA (gene 5465) (UniProt Q07869). As to the kind of experiment: ATG_PPARa_TRANS: Attagene TRANS-FACTORIAL HepG2 Assay for human Peroxisome Proliferator-activated Receptor alpha (PPARa) (AID 2283001; active means hit-call score of the fitted dose curve at least 0.9, where 1 is the maximum). In short, it runs like this:
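Transfected HepG2 cells treated with test chemical for 24 h. RNA isolated, reverse-transcribed with oligo(dT), PCR-amplified, FAM-labelled and HpaI-digested. Fragments sized by capillary electrophoresis; gain-of-signal fit relative to DMSO.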

Read-out in assay [4]: Intercellular Adhesion Molecule 1 (ICAM1), ICAM1 (gene 3383)
The assay can be described thus: BSK_3C_ICAM1: BioMAP Diversity Plus: 3C Assay for Intercellular Adhesion Molecule 1 (ICAM1) Biomarker Activity (AID 2283003). The following applies: primary human endothelial cells (HUVEC); actives raise or lower the signal. Summed up: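 Using DMSO as baseline, bidirectional curve fitting was applied to ICAM-1 ELISA signals from HUVEC in the 3C system, measured 24 h after compound addition.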

Assay [5] is described as follows: BSK_3C_Proliferation: Cell Proliferation Assessment in the BioMAP Diversity Plus: 3C Assay (AID 2283006).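 On AC50: potency may reflect either rise or fall in cell number versus DMSO.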 The conditions noted are these: primary human endothelial cells (HUVEC). In short, it runs like this:
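Measured here: sulforhodamine B (0.1%) staining of TCA-fixed sub-confluent umbilical vein endothelial cultures 48 h post-dosing, absorbance 560 nm. DMSO served as negative control and baseline; both signal gain and loss were modelled.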

For assay [6], the target named is Peroxisome proliferator-activated receptor gamma (Homo sapiens) (UniProt P37231). The assay can be described thus: ATG_PPARg_TRANS: Attagene TRANS-FACTORIAL HepG2 Assay for human Peroxisome Proliferator-activated Receptor-gamma (PPARg) (AID 2283007; active means hit-call score of the fitted dose curve at least 0.9, where 1 is the maximum). In short, it runs like this:
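Chimeric NR-Gal4 transactivation is measured in transiently transfected HepG2 cells by reporter mRNA induction at 24 h. Detection uses RT-PCR with fluorescent labelling and capillary electrophoresis; DMSO defines baseline.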

Assay [7] deals with human RAR-related Orphan Receptor gamma (RORg), RORC (gene 6097) (UniProt P51449). As to the kind of experiment: ATG_RORg_TRANS: Attagene TRANS-FACTORIAL HepG2 Assay for human RAR-related Orphan Receptor gamma (RORg) (AID 2283011; active means hit-call score of the fitted dose curve at least 0.9, where 1 is the maximum). In short, it runs like this: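 Activity is scored as increase in GAL4-UAS reporter mRNA over DMSO, detected by fluorescent RT-PCR and capillary electrophoresis in HepG2 cells transiently expressing a RORg-Gal4 chimera, 24 h after dosing.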
Sequence of human RAR-related Orphan Receptor gamma (RORg), RORC (gene 6097) (P51449 whole entry, looked up, the tested form may be a part): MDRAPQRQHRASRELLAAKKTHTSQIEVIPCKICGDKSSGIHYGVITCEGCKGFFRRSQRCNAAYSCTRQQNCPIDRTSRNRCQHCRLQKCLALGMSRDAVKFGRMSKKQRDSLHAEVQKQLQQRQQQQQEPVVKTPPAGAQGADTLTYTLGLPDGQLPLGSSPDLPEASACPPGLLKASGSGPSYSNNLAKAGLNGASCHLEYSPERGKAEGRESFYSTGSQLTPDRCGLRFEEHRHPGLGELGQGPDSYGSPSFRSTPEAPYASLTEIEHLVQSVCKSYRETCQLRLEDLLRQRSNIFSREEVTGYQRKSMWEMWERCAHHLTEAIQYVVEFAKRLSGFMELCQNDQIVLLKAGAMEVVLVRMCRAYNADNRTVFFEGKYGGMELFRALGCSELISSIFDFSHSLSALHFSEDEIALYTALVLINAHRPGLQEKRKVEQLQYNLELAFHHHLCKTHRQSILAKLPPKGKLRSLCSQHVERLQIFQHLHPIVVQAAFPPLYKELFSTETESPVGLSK

In assay [8] the target is Retinoic acid receptor RXR-alpha (Homo sapiens) (UniProt P19793). As to the kind of experiment: ATG_RXRa_TRANS: Attagene TRANS-FACTORIAL HepG2 Assay for human Retinoid X Receptor alpha (RXRa) (AID 2283012; active means hit-call score of the fitted dose curve at least 0.9, where 1 is the maximum). In short, it runs like this: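 Chimeric NR-GAL4 trans-activation in HepG2, 24 h treatment; reporter transcripts quantified by fluorescence on capillary electrophoresis, analysed for upward change from DMSO.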
Sequence of Retinoic acid receptor RXR-alpha (Homo sapiens) (P19793 whole entry, looked up, the tested form may be a part): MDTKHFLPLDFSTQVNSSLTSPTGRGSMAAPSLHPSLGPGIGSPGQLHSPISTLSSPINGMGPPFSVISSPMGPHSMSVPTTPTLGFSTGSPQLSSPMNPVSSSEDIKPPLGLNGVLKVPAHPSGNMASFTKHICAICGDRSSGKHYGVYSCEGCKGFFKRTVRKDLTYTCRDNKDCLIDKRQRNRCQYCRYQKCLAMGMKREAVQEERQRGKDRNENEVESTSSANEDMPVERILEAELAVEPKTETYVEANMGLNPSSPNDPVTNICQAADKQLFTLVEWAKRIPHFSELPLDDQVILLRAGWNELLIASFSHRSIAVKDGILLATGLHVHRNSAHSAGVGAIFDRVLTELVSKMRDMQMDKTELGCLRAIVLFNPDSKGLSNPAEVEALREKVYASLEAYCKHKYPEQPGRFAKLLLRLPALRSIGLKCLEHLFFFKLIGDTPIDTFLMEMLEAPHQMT

Assay [9] concerns the target human Retinoid X Receptor beta (RXRb), RXRB (gene 6257) (UniProt P28702). As to the kind of experiment: ATG_RXRb_TRANS: Attagene TRANS-FACTORIAL HepG2 Assay for human Retinoid X Receptor beta (RXRb) (AID 2283013; active means hit-call score of the fitted dose curve at least 0.9, where 1 is the maximum). In short, it runs like this:
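After a 24 h incubation with test chemical, transfected HepG2 cells carrying NR-Gal4 fusions and GAL4-UAS reporter transcription units yield RNA whose reporter cDNA is FAM-labelled, HpaI-cut and sized by capillary electrophoresis; increases over DMSO are scored.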

Assay [10] concerns the target human Thyroid Receptor alpha (THRa1), THRA (gene 7067) (UniProt P10827). The assay can be described thus: ATG_THRa1_TRANS: Attagene TRANS-FACTORIAL HepG2 Assay for human Thyroid Receptor alpha (THRa1) (AID 2283014; active means hit-call score of the fitted dose curve at least 0.9, where 1 is the maximum). Summed up: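 First, HepG2 cells receive multiple GAL4-UAS reporter units and the chimeric receptor. They are then dosed for 24 h, after which RNA is reverse-transcribed, amplified, labelled, HpaI-cut and sized by capillary electrophoresis; gain relative to DMSO is scored.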

Read-out in assay [11]: E-selectin (Homo sapiens) (UniProt P16581)
As to the kind of experiment: BSK_3C_Eselectin: BioMAP Diversity Plus: 3C Assay for Eselectin Biomarker Activity (AID 2283015).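 On outcome: cell surface E-selectin protein quantified by ELISA 24 h after dosing.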 The conditions noted are these: primary human endothelial cells (HUVEC); actives raise or lower the signal. In short, it runs like this:
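Human vascular endothelium from umbilical vein is exposed to test chemicals for 24 h. E-selectin levels are read by ELISA and compared with DMSO controls.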

Read-out in assay [12]: Interleukin-1 alpha (IL1a), IL1A (gene 3552)
As to the kind of experiment: BSK_BE3C_IL1a: BioMAP Diversity Plus: BE3C Assay for Interleukin-1 alpha (IL1a) Biomarker Activity (AID 2283016). The following applies: primary human bronchial epithelial cells; actives raise or lower the signal. In short, it runs like this:
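Measured in human lung primary bronchial epithelial cells: IL-1a by ELISA at 24 h after dosing, with bidirectional fitting against DMSO.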

Read-out in assay [13]: Monocyte Chemoattractant Protein-1 (MCP1), CCL2 (gene 6347)
The assay can be described thus: BSK_4H_MCP1: BioMAP Diversity Plus: 4H Assay for Monocyte Chemoattractant Protein-1 (MCP1) Biomarker Activity (AID 2283018). The following applies: primary human endothelial cells (HUVEC); actives raise or lower the signal. In short, it runs like this:
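Primary human umbilical vein endothelium is exposed to chemical for 24 h before MCP-1 is assayed by ELISA. Concentration-response fitted bidirectionally relative to DMSO.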

Assay [14] deals with human Peroxisome Proliferator-activated Receptor delta (PPARd), PPARD (gene 5467) (UniProt Q03181). The assay can be described thus: ATG_PPARd_TRANS: Attagene TRANS-FACTORIAL HepG2 Assay for human Peroxisome Proliferator-activated Receptor delta (PPARd) (AID 2283002; active means hit-call score of the fitted dose curve at least 0.9, where 1 is the maximum). In short, it runs like this: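 Transient HepG2 transfection (multiple GAL4-UAS RTUs, chimeric receptor-Gal4); 24 h dosing; total RNA → oligo(dT) RT → PCR → 6-FAM primer extension → HpaI cut → CE. Positive direction vs DMSO.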
Sequence of human Peroxisome Proliferator-activated Receptor delta (PPARd), PPARD (gene 5467) (Q03181 whole entry, looked up, the tested form may be a part): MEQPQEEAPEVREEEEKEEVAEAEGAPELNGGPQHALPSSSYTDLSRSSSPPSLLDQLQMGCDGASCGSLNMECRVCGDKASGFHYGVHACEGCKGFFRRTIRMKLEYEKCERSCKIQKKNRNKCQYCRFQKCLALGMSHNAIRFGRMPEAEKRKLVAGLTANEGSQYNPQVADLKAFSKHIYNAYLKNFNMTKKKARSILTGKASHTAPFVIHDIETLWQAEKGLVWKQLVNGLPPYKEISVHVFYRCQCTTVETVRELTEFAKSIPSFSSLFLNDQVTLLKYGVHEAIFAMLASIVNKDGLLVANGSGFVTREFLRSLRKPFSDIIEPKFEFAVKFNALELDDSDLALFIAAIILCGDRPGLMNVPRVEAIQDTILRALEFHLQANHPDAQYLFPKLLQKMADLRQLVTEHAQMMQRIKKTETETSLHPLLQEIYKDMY

Assay [15] concerns the target Nuclear receptor subfamily 1 group I member 2 (Homo sapiens) (UniProt O75469). The assay can be described thus: ATG_PXR_TRANS: Attagene TRANS-FACTORIAL HepG2 Assay for human Pregnane X Receptor (PXR) (AID 2283008; active means hit-call score of the fitted dose curve at least 0.9, where 1 is the maximum). In short, it runs like this: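 Multiplexed TRANS reporter panel in HepG2; this component tracks PXR-Gal4-driven reporter mRNA after 24 h dosing, measured by RT-PCR with capillary electrophoresis fluorescence, fitted against DMSO.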

In assay [16] the target is human RAR-related Orphan Receptor beta (RORb), RORB (gene 6096) (UniProt Q92753). As to the kind of experiment: ATG_RORb_TRANS: Attagene TRANS-FACTORIAL HepG2 Assay for human RAR-related Orphan Receptor beta (RORb) (AID 2283010; active means hit-call score of the fitted dose curve at least 0.9, where 1 is the maximum). In short, it runs like this: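 Multiplexed transcription-factor reporter assay: HepG2 cells transiently carrying NR-Gal4/GAL4-UAS constructs, 24 h treatment, mRNA quantified by RT-PCR plus capillary electrophoresis fluorescence; activity scored as induction over DMSO.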
Sequence of human RAR-related Orphan Receptor beta (RORb), RORB (gene 6096) (Q92753 whole entry, looked up, the tested form may be a part): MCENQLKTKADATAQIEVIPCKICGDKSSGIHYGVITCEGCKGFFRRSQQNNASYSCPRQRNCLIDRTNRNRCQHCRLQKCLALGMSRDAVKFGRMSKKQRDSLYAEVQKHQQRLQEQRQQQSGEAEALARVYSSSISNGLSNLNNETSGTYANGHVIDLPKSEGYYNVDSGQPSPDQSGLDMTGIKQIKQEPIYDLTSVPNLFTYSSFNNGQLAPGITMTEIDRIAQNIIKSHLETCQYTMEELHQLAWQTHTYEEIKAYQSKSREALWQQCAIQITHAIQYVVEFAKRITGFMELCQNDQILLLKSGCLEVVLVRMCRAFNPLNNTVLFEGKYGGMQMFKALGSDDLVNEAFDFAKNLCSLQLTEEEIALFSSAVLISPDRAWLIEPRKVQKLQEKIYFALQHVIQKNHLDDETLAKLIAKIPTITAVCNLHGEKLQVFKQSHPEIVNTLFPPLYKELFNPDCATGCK

In assay [17] the target is human Retinoic Acid Receptor beta (RARb), RARB (gene 5915) (UniProt P10826). The assay can be described thus: ATG_RARb_TRANS: Attagene TRANS-FACTORIAL HepG2 Assay for human Retinoic Acid Receptor beta (AID 2283004; active means hit-call score of the fitted dose curve at least 0.9, where 1 is the maximum). In short, it runs like this:
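HepG2, transient MRTU transfection, NR–Gal4 chimera, 24 h treatment; RT-PCR plus CE fluorescence detection of reporter mRNA; gain of signal vs DMSO.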

The target of assay [18] is Retinoic acid receptor alpha (Homo sapiens) (UniProt P10276). As to the kind of experiment: ATG_RARa_TRANS: Attagene TRANS-FACTORIAL HepG2 Assay for human Retinoic Acid Receptor alpha (RARa) (AID 2283005; active means hit-call score of the fitted dose curve at least 0.9, where 1 is the maximum). In short, it runs like this:
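Reporter transcripts, measured by RT-PCR with fluorescent labeling and capillary electrophoresis after 24 h dosing, reflect activity of an exogenous human RARa–GAL4 fusion in transiently transfected HepG2. Fitted for increase relative to DMSO.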

The target of assay [19] is human Retinoic Acid Receptor gamma (RARg), RARG (gene 5916) (UniProt P13631). The assay can be described thus: ATG_RARg_TRANS: Attagene TRANS-FACTORIAL HepG2 Assay for human Retinoic Acid Receptor gamma (RARg) (AID 2283009; active means hit-call score of the fitted dose curve at least 0.9, where 1 is the maximum). In short, it runs like this:
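Gain-of-signal relative to DMSO is reported from fluorescent capillary electrophoresis of RT-PCR reporter products. These came from HepG2 cells expressing transfected RARg-GAL4 chimeras with UAS reporters, harvested 24 h after dosing.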

Read-out in assay [20]: Monocyte Chemoattractant Protein-1 (MCP1), CCL2 (gene 6347)
The assay can be described thus: BSK_3C_MCP1: BioMAP Diversity Plus: 3C Assay for Monocyte Chemoattractant Protein-1 (MCP1) Biomarker Activity (AID 2283017). The conditions noted are these: primary human endothelial cells (HUVEC); actives raise or lower the signal. In short, it runs like this: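 Endothelial cells from human umbilical vein are dosed with chemical, cultured 24 h, then assayed for MCP-1 by ELISA; both increases and decreases are modelled against DMSO controls.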

Sequence of E-selectin (Homo sapiens) (P16581 whole entry, looked up): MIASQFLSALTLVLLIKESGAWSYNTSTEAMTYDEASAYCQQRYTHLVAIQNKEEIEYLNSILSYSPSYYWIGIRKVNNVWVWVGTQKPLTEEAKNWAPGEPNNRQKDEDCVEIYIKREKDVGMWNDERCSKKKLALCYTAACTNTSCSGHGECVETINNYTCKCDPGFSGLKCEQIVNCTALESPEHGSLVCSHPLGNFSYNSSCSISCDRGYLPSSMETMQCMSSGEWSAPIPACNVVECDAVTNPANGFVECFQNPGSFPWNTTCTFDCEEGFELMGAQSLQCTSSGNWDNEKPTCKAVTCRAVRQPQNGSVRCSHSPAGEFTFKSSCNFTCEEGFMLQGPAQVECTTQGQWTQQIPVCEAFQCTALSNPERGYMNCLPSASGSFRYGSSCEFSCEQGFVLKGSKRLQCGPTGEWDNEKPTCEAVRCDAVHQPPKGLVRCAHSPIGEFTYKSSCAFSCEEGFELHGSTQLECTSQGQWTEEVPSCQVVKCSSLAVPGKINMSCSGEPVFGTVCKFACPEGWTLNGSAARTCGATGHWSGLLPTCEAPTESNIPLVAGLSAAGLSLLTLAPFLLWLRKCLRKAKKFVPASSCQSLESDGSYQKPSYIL
Sequence of Nuclear receptor subfamily 1 group I member 2 (Homo sapiens) (O75469 whole entry, looked up, the tested form may be a part): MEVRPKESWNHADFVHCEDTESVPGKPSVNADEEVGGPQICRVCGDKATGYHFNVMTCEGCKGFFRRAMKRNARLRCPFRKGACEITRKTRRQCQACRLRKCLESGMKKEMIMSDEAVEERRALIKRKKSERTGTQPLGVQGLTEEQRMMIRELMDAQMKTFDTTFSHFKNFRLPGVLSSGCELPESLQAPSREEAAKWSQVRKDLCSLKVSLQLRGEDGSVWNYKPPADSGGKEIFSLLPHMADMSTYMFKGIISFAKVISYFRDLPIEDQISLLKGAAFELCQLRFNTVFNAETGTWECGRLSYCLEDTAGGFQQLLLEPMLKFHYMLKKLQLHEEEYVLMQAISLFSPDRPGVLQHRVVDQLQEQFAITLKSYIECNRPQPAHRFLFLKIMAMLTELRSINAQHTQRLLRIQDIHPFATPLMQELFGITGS
Sequence of human Thyroid Receptor alpha (THRa1), THRA (gene 7067) (P10827 whole entry, looked up, the tested form may be a part): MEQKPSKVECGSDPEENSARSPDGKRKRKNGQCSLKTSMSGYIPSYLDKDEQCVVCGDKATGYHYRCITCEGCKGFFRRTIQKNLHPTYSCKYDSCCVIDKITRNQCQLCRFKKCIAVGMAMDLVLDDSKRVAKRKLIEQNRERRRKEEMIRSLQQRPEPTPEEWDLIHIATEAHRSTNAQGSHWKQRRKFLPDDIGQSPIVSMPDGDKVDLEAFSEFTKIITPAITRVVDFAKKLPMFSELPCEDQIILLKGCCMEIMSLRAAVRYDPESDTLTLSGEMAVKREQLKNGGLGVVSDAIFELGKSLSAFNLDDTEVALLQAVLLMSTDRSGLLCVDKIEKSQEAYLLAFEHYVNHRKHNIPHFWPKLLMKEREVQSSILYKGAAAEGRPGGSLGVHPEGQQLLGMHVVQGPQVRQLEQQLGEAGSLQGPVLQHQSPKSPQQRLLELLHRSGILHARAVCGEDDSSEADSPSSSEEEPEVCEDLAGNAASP
Sequence of Peroxisome proliferator-activated receptor gamma (Homo sapiens) (P37231 whole entry, looked up, the tested form may be a part): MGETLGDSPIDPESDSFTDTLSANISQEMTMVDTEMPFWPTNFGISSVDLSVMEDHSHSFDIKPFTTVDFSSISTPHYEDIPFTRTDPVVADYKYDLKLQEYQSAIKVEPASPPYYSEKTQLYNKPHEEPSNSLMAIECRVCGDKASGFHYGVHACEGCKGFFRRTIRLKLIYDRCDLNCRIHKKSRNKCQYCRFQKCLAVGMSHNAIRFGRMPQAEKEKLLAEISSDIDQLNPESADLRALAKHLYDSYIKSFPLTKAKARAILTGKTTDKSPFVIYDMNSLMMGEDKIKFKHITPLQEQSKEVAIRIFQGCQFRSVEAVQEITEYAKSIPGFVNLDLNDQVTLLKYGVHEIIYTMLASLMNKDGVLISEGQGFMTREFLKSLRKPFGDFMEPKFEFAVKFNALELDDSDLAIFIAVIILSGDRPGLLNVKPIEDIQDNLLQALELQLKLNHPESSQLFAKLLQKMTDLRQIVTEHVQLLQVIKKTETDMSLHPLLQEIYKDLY
Sequence of human Retinoid X Receptor beta (RXRb), RXRB (gene 6257) (P28702 whole entry, looked up, the tested form may be a part): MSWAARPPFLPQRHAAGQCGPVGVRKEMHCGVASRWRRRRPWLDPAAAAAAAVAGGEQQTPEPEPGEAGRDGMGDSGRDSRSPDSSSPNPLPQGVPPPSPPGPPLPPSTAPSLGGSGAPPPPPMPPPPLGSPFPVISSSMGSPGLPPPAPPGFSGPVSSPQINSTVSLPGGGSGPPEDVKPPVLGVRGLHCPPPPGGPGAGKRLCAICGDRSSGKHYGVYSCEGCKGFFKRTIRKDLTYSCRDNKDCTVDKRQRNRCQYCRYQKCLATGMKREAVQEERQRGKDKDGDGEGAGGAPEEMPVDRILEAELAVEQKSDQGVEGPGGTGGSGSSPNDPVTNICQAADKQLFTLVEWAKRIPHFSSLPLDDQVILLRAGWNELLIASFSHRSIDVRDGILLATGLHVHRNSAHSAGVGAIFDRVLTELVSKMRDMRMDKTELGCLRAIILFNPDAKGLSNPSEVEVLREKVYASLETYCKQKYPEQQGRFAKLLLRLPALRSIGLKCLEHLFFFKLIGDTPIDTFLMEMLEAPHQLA
Sequence of Retinoic acid receptor alpha (Homo sapiens) (P10276 whole entry, looked up, the tested form may be a part): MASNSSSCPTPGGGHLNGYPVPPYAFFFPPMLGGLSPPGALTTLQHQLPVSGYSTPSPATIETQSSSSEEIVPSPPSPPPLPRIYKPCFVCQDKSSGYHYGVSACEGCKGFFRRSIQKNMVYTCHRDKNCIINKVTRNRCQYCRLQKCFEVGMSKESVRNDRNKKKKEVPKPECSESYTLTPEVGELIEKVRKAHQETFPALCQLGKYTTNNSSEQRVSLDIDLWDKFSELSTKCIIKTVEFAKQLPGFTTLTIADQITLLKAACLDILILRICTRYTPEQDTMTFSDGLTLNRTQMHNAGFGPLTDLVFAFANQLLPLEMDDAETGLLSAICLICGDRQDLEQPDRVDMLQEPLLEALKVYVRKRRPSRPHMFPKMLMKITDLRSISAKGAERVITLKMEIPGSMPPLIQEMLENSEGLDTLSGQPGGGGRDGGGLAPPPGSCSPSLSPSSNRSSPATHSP

Regarding `Nc1c(Cl)c(Cl)nc(C(=O)O)c1Cl`, the outcome in [1], in [2], in assay [3], in [4], in assay [5] and in [6] was inactive. In addition, the result in assay [7], in assay [8], in assay [9], in assay [10], in [11] and in assay [12] was inactive. Moreover, the outcome in assay [13] was inactive.
For `COC(=O)NC(=S)Nc1ccccc1NC(=S)NC(=O)OC`, the result in assay [1], in assay [2], in [14], in assay [4], in [5] and in [6] was inactive. For the same compound, the compound was called inactive in assay [15], in [16], in assay [8], in assay [10] and in assay [12]. The concentration at half-maximal activity (AC50) in assay [11] is 5.15 µM (active); in assay [13] it was 5.32 µM (active).
For `CC1(C)CCC(=Cc2ccc(Cl)cc2)C1(O)Cn1cncn1` (stereo not given), the outcome in [1], in assay [2], in [4], in [17], in assay [18] and in assay [5] was inactive. Further, the compound was called inactive in assay [6], in assay [19], in assay [8], in assay [9], in [11] and in assay [12]. For the same compound, the result in [20] and in assay [13] was inactive. The AC50 in [15] was 9.33 µM (active).
On to `CNC(=O)Oc1cccc2ccccc12`, for which the outcome in assay [1], in assay [4], in assay [17], in assay [18], in assay [15] and in [19] was inactive. In addition, the result in [16], in assay [7], in assay [8], in assay [9], in assay [10] and in [11] was inactive. Besides, the result in assay [12] and in assay [13] was inactive. Further, the values for the AC50 in assay [2] and in assay [5] were 20 µM (active) and 22.9 µM (active), respectively.
On to `CCCCC(O)(Cn1cncn1)c1ccc(Cl)cc1Cl` (stereo not given), for which the result in [1], in assay [2], in assay [14], in assay [4], in [6] and in [15] was inactive. In addition, the compound was classed as inactive in assay [7], in assay [8], in [11], in assay [12], in [20] and in assay [13]. Further, the AC50 in [5] was 26.2 µM (active).
